From PubChem BioAssay
Unmarked numbers belong to inactive results. A call without a number means that no potency is given here. For some assays here: Potency and affinity values are given separately. The source made the active and inactive calls. Unless noted, no rule for the calls is given here.

Key:
[1] = antimalarial activity against Dd2 strain (AID 2302;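 active = growth inhibition above 50% at the single 2 µM test dose, taken to imply half-maximal potency below 2 µM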); conditions: P. falciparum Dd2 in RBCs, LDH growth readout, 72 h; at 2 µM; stronger effect = higher value
[2] = human hepatoma cell viability loss – ATP luminescence, cytotoxicity control for P. falciparum antimalarial project, primary screen (AID 2303;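 active = inhibition above 50%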); conditions: HepG2 viability, 24-48 h, at 10 µM, stronger effect = higher value
[3] = biological target: L-lactate dehydrogenase (Plasmodium falciparum (isolate CDC / Honduras)) (UniProt Q27743); assay: PfLDH activity inhibition – cell lysate, 3D7 strain, counter-screen for P. falciparum growth inhibition project (AID 2304); conditions: P. falciparum 3D7 crude extract, LDH APAD/NBT absorbance; at 2 µM; stronger effect = higher value
[4] = inhibition of 3D7 malaria parasite growth – strain 3D7 (AID 2306); conditions: P. falciparum 3D7 erythrocytic growth, LDH absorbance, 72 h; at 2 µM; stronger effect = higher value
[5] = biological target: Calcium-dependent protein kinase 1 (Plasmodium falciparum (isolate 3D7)) (UniProt P62344); assay: PfCDPK1 kinase inhibitors, biochemical, TCAMS library (AID 1159585; cut-off not given, nearly all actives have IC50 up to about 0.98 µM;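 also: inhibitors leave more ATP so luminescence rises with inhibition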); conditions: recombinant PfCDPK1, Kinase-Glo ATP depletion luminescence
[6] = biological target: Plasmodium falciparum protein kinase 6 (PK6, PF3D7_1337100) (UniProt Q8IDW1); assay: PfPK6 kinase inhibitors, biochemical, TCAMS library (AID 1159586); conditions: recombinant PfPK6, Kinase-Glo ATP depletion luminescence
[7] = biological target: Protein kinase 7 (PK7), Plasmodium falciparum 3D7 (PF3D7_0213400) (UniProt Q7YTF7); assay: inhibition of Plasmodium PK7 catalytic activity – biochemical, TCAMS antimalarial set, Kinase-Glo luminescence (AID 1159587); conditions: recombinant PfPK7, Kinase-Glo ATP depletion luminescence
[8] = biological target: Calcium-dependent protein kinase 4 (Plasmodium falciparum (isolate 3D7)) (UniProt Q8IBS5); assay: PfCDPK4 kinase inhibitors, biochemical, TCAMS library (AID 1159588; cut-off not given, nearly all actives have IC50 up to about 0.91 µM); conditions: recombinant PfCDPK4, Kinase-Glo ATP depletion luminescence
Sequence of Calcium-dependent protein kinase 4 (Plasmodium falciparum (isolate 3D7)) (Q8IBS5 whole entry, looked up): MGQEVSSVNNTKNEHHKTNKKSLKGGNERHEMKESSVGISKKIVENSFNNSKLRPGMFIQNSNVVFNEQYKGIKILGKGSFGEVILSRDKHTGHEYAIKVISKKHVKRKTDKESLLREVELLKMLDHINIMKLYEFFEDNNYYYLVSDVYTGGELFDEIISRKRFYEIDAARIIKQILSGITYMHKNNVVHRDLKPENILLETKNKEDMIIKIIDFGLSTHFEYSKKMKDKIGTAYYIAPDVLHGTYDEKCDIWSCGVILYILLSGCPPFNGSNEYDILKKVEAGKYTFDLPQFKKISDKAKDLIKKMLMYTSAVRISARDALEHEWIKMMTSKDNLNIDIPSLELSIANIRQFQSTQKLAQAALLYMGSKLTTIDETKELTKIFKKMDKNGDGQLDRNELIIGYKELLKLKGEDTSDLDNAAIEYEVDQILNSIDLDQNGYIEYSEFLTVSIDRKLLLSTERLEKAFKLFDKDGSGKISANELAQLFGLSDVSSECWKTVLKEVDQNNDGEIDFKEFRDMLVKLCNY

Sequence of L-lactate dehydrogenase (Plasmodium falciparum (isolate CDC / Honduras)) (Q27743 whole entry, looked up): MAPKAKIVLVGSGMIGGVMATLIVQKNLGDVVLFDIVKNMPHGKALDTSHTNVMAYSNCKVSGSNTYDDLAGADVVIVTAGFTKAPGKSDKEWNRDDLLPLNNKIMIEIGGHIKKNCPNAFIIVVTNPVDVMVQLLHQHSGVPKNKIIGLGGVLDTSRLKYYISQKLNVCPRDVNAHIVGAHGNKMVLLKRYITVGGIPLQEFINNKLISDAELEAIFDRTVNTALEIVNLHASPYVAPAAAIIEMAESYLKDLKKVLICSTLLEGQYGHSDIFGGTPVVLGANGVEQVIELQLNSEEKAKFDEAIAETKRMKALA
Sequence of Calcium-dependent protein kinase 1 (Plasmodium falciparum (isolate 3D7)) (P62344 whole entry, looked up): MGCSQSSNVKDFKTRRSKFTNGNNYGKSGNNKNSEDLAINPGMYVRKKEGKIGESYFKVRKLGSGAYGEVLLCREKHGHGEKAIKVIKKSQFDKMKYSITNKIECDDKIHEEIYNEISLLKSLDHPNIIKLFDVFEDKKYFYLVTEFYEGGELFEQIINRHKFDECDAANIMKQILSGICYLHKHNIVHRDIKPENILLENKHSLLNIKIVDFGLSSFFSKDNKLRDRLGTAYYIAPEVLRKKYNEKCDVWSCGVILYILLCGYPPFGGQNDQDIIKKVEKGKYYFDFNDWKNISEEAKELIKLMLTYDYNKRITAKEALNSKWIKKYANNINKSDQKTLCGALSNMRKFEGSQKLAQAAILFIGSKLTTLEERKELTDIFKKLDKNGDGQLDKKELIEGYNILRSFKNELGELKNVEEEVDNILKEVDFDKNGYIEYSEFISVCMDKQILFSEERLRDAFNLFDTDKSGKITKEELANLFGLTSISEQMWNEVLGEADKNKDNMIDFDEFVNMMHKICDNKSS
Sequence of Protein kinase 7 (PK7), Plasmodium falciparum 3D7 (PF3D7_0213400) (Q7YTF7 1-343): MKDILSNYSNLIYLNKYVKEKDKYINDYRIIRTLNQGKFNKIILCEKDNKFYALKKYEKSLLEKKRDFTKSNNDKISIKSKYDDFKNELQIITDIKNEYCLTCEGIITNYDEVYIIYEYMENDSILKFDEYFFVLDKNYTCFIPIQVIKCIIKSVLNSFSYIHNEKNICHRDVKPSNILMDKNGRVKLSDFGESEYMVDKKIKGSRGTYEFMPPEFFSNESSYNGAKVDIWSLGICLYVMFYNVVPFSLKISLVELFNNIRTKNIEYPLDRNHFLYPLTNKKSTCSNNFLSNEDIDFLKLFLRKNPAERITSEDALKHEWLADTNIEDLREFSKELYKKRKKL
Sequence of Plasmodium falciparum protein kinase 6 (PK6, PF3D7_1337100) (Q8IDW1 1-305): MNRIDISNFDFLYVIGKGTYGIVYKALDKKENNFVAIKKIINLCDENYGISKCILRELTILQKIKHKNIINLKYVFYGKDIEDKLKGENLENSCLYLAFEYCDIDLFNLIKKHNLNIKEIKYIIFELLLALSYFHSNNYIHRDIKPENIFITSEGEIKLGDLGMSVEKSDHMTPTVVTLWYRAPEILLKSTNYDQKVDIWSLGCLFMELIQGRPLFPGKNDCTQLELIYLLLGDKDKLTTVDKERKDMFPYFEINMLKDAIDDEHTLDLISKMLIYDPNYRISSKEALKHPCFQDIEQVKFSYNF

Row | SMILES | growth inhibition [1] | inhibition [2] | inhibition [3] [%] | growth inhibition [4] | outcome [5] | outcome [6] | outcome [7] | outcome [8]
1 | COc1ccc(-c2cc3ncn(CC(=O)N4CCN(c5cccc(OC)c5)CC4)c(=O)c3s2)cc1 | 26% | 49% | -7 | 84% (active) | inactive | inactive | inactive | inactive
2 | Cc1ccc(NC(C)C(=O)Nc2ccc(C#N)cc2)cc1S(=O)(=O)N1CCCCC1 (stereo not given) | 92% (active) | 11% | 1 | 92% (active) | inactive | inactive | inactive | inactive
3 | CCNC[C@@H](O)[C@H](Cc1ccccc1)NC(=O)c1cc2c3c(c1)c(CC)cn3CCS(=O)(=O)N2C | 65% (active) | 0% | -4 | 99% (active) | inactive | inactive | inactive | inactive
4 | Cc1cc(-c2cccc3c(NC(=O)N4CCc5cc6nccc(N7CCN8CCC[C@H]8C7)c6cc54)cccc23)cc(C)n1 | 100% (active) | 12% | 6 | 101% (active) | inactive | inactive | inactive | inactive
5 | CCN(CCCN1CCCCC1)c1cc(C)nc(Nc2ccc(C)c(Br)c2)n1 | 98% (active) | 42% | -8 | 102% (active) | inactive | inactive | inactive | inactive
6 | CCOc1ccc(Nc2nc(N)c3ccccc3n2)cc1 | 6% | 28% | 2 | 90% (active) | inactive | inactive | inactive | inactive
7 | CN1CCN(c2nsc3ccc(-c4ccc(NC(=O)Nc5cc(C(F)(F)F)ccc5F)cc4)cc23)CC1 | 64% (active) | 100% (active) | -3 | 99% (active) | inactive | inactive | inactive | inactive
8 | O=C(NC1CCN(CCN2CCC(c3c[nH]c4ccccc34)CC2)CC1)c1ccc(-c2ccc(C(F)(F)F)cc2)cc1 | 100% (active) | 100% (active) | 4 | 99% (active) | inactive | inactive | inactive | inactive
9 | CC[C@H](C)CNC(=O)c1cncc(-c2cccc(CNC3Cc4ccccc4C3)c2)c1 | 76% (active) | 5% | 0 | 101% (active) | inactive | inactive | inactive | inactive
10 | O=C(C=Cc1ccc(Cl)c(Cl)c1)NCCCCCN1CCC(CCCNC(=O)c2sc3ccccc3c2Cl)CC1 | 40% | 99% (active) | -5 | 93% (active) | inactive | inactive | inactive | inactive
11 | CC(Nc1cc(-c2ccccn2)nc(-c2ccccn2)n1)c1ccccc1 (stereo not given) | 98% (active) | 61% (active) | -3 | 85% (active) | inactive | inactive | inactive | inactive
12 | O=C(NCCc1cccc(F)c1)c1ccc(N2CCN(c3ccncc3)CC2)cn1 | 7% | 4% | -3 | 94% (active) | inactive | inactive | inactive | inactive
13 | CCN(CC)CCCNc1ncc2c(-c3ccc(NC(=O)Nc4cc(C(F)(F)F)ccc4F)c(F)c3)nn(C)c2n1 | 68% (active) | 100% (active) | 3 | 94% (active) | inactive | inactive | inactive | inactive
14 | c1cc(-c2nc3ccccc3[nH]2)nc(-c2nc3ccccc3[nH]2)c1 | 24% | 7% | 0 | 87% (active) | inactive | inactive | inactive | inactive
15 | O=C(NCCN1CCOCC1)c1ccc(N2CCC(Oc3ccc4ccccc4c3)CC2)nc1 | 30% | 1% | -3 | 92% (active) | inactive | inactive | inactive | inactive
16 | CCCCCCCNC(=O)NCC1CCCN(CCCCCNC(=O)/C=C/c2ccc(Cl)c(Cl)c2)C1 (stereo not given) | 7% | 98% (active) | -1 | 86% (active) | inactive | inactive | inactive | inactive
17 | CC1CC(NCCCNc2cc(=O)c3ccccc3[nH]2)c2cc(Cl)c(Cl)c(Cl)c21 (stereo not given) | 69% (active) | 0% | 3 | 100% (active) | inactive | inactive | inactive | inactive
18 | CC(C)CCN1CCC(Oc2ccc(NC(=O)c3ccc4ncccc4c3)cc2Cl)C1 (stereo not given) | 14% | 33% | -4 | 95% (active) | inactive | inactive | inactive | inactive
19 | CCCN(Cc1nnc(-c2ccco2)o1)C(=O)C1CCN(c2ncc(C(F)(F)F)cc2Cl)CC1 | 92% (active) | 19% | -6 | 98% (active) | inactive | inactive | inactive | inactive
20 | Cc1ccc(NC(=O)NC2CCN(CCCCCNC(=O)[C@@H]3C[C@H]3c3ccc(Cl)c(Cl)c3)CC2)cc1 | 19% | 35% | 1 | 101% (active) | inactive | inactive | inactive | inactive

Row | SMILES | growth inhibition [1] | inhibition [2] | inhibition [3] [%] | growth inhibition [4] | outcome [5] | outcome [6] | outcome [7] | outcome [8]
21 | COc1ccc(Nc2ncc3c(-c4cccc(NC(=O)c5ccc(N)cc5)c4)c[nH]c3n2)cc1OC | 31% | 83% (active) | -3 | 84% (active) | inactive | inactive | inactive | inactive
22 | O=C(CC(c1ccccc1)c1ccccc1O)N1CCOCC1 (stereo not given) | 5% | 30% | 0 | 84% (active) | inactive | inactive | inactive | inactive
23 | O=C(/C=C/C=C/c1ccccc1)NCCCCCN1CCC(c2c[nH]c3ccccc23)CC1 | 7% | 28% | 4 | 85% (active) | inactive | inactive | inactive | inactive
24 | CC(C)N1CCC(N(Cc2ccc(-c3ccc(C(F)(F)F)cc3)cc2)C(=O)Cn2c(CCc3cccc(F)c3F)cc(=O)c3c2CCC3)CC1 | 62% (active) | 30% | -7 | 100% (active) | inactive | inactive | inactive | inactive
25 | CCCCCN1C(=O)C(c2ccccc2)(c2ccccc2)N=C1N | 68% (active) | 18% | -1 | 97% (active) | inactive | inactive | inactive | inactive
26 | C#CCCC(=O)Nc1cccc(-c2cccc(-c3nc4ccc(C(F)(F)F)cc4[nH]3)c2)c1 | 45% | 14% | -4 | 90% (active) | inactive | inactive | inactive | inactive
27 | COc1ccc2nc(-c3ccccc3)cc(NN=Cc3ccc([N+](=O)[O-])cc3)c2c1 | 100% (active) | 89% (active) | 7 | 102% (active) | inactive | inactive | inactive | inactive
28 | CCOC(=O)c1c[nH]c2c(ccc3ccccc32)c1=O | 96% (active) | -5% | 3 | 96% (active) | inactive | inactive | inactive | inactive
29 | CCCC(=O)Nc1ccc(OCCN(Cc2ccccc2OC(F)(F)F)c2ccc(C(F)(F)F)c(C#N)c2)cc1 | 97% (active) | -11% | -1 | 85% (active) | inactive | inactive | inactive | inactive
30 | COc1ccc(CN2CCCC(C(=O)c3ccc(C(F)(F)F)cc3)C2)c(O)c1 (stereo not given) | 88% (active) | -2% | -3 | 98% (active) | inactive | inactive | inactive | inactive
31 | Cc1cccc2[nH]c(C3CCN(CC4CCN(C(=O)/C=C/c5ccc(Cl)c(Cl)c5)CC4)CC3)nc12 | 79% (active) | 46% | 0 | 100% (active) | inactive | inactive | inactive | inactive
32 | COc1ccc(C=C2SC(=O)NC2=Nc2ccccc2)c(OC)c1 | 89% (active) | 51% (active) | -3 | 91% (active) | inactive | inactive | inactive | inactive
33 | CC(=O)Nc1ccc(C(=O)Nc2cccc(-c3ccc(-c4nc5ccccc5[nH]4)s3)c2)cn1 | 91% (active) | 9% | 2 | 101% (active) | inactive | inactive | inactive | inactive
34 | CC(C)(C)c1ccc(NC(=O)c2ccc(CN3CCCN(Cc4ccc(F)cc4)CC3)cc2)cc1 | 7% | 55% (active) | -1 | 87% (active) | inactive | inactive | inactive | inactive
35 | COc1ccc(NC(=O)C2c3ccccc3C(=O)N(C3CCCC3)C2c2cccs2)c(OC)c1 (stereo not given) | 54% (active) | 3% | 4 | 84% (active) | inactive | inactive | inactive | inactive
36 | CN(C)CCNc1cc(-c2cccnc2)nc(-c2ccncc2)n1 | 98% (active) | 33% | -5 | 100% (active) | inactive | inactive | inactive | inactive
37 | CC(=O)Nc1ccccc1OCc1cc2cc(C(=O)N3CCC(N4C(=O)OCc5ccccc54)CC3)ccc2o1 | 98% (active) | 34% | -2 | 99% (active) | inactive | inactive | inactive | inactive
38 | O=C(Nc1cccc(C(F)(F)F)c1)c1cccc(S(=O)(=O)NCC2CCN(CC3CCCCC3)CC2)c1 | 5% | 27% | 0 | 97% (active) | inactive | inactive | inactive | inactive
39 | CCCc1c(Cl)cc(CNCCCNc2nc3ccncc3[nH]2)cc1Cl | -5% | 23% | -5 | 98% (active) | inactive | inactive | inactive | inactive
40 | c1ccc2c(Nc3ccc(Oc4ccc(Nc5c6ccccc6nc6ccccc56)cc4)cc3)c3ccccc3nc2c1 | 99% (active) | 21% | -2 | 101% (active) | inactive | inactive | inactive | inactive
